Hsp90 inh = displaces geldanamycin probe from tumor Hsp90 | NCI-N417 lysate Hsp90, Cy3B-geldanamycin FP displacement | inhibition, % at 30 µM | hit rate 0.35% among 64,000;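 active = inhibition above 50%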;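 note: 0% = tracer plus lysate wells and 100% = tracer alone without lysate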
PKA kinase inh = blocks human protein kinase A activity; P17612; PKA Kemptide phosphorylation, Kinase-Glo ATP luminescence; inhibition, % at 6 µM; hit rate 0.1% among 65,000; AID 524;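 active = inhibition above the screen-wide mean inhibition plus 3 SD, cut at about 21% in these data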
Htt clearance = mutant huntingtin protein clearance; HeLa Exon1htt(103Q)mCFP, aggregate imaging; zero = plate's median compound well; inhibition, % at 1.5 µM; hit rate 0.42% among 47,000; AID 853;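 active = inhibition of aggregate fluorescence above about 70%, also judged a hit by eye on the cell image, limit read from the data, passing the limit was not always enough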;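 note: cells exposed to compound for three days before fixation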
MMP13 inh = inhibitors of human MMP13. inhibition, % at 4 µM. MMP-13 fTHP FRET cleavage, Mca fluorescence. hit rate 0.07% among 65,000. P45452;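 active = inhibition above the mean of compound-free control plate wells plus 3 SD, cut at about 14% in these data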;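 note: 0% = DMSO wells and 100% = wells with reference MMP-13 inhibitor after basal subtraction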
SK-BR-3 tox 24h = SK-BR-3 proliferation inhibitors | SK-BR-3 viability, CellTiter-Glo ATP luminescence, 24 h; stronger effect = lower value | viability, % at 10 µM | hit rate 0.47% among 41,000 | AID 847;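 active = viability at or below the median of all test compounds minus 3 SD, in both replicates if run twice, cut at about 45% in these data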;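 note: 100% = median untreated cell wells and 0% = median positive control drug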
ROCK2 blocker = blocks human Rho kinase 2 activity | O75116 | inhibition, % at 6 µM | hit rate 0.35% among 60,000 | AID 604 | purified ROCK2, Kinase-Glo ATP depletion luminescence;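 active = inhibition above the screen-wide mean inhibition plus 3 SD, cut at about 18% in these data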;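 note: plate controls were DMSO wells for no effect and Y-27632 control wells after no-enzyme background subtraction for full effect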
The depositor's hits bear a star; nt = not tested or not shown. Compounds with a hit are over-represented: about 0.97% of the library has one in this group of screens.

SMILES | Hsp90 inh | PKA kinase inh | Htt clearance | MMP13 inh | SK-BR-3 tox 24h | ROCK2 blocker
Oc1ccc(/C=C/c2cc(O)cc(O)c2)cc1 | 8 | 2 | nt | -5 | 94 | 8
Nc1nc2c(s1)CCc1c-2cnn1-c1ccccc1 | 93* | 6 | 20 | -15 | 86 | 6
O=c1cc(O)cc(/C=C/c2ccc(O)c(O)c2)o1 | 83* | nt | nt | nt | nt | nt
CN1CCC2=C(CCCC2CCc2ccc(Cl)c(Cl)c2)C1 (stereo unspecified) | 0 | nt | nt | nt | nt | nt
Cn1c(CSCc2ccc(Cl)c(Cl)c2)nnc1SCC(=O)Nc1nccs1 | -6 | 19 | nt | 1 | 93 | 25*
Nc1cccc(C(=O)O)c1 | -1 | -4 | nt | -29 | 94 | -4
COC(=O)Cc1cc(=O)n(-c2nc3ccccc3[nH]2)[nH]1 | -5 | 12 | nt | 57* | 81 | 8
CCOC(=O)NC1(Nc2ccc(Cl)cn2)Oc2ccccc2O1 | 50* | 6 | nt | -4 | nt | -4
O=C1CCCC2=C1C(c1ccsc1)CC(=O)N2c1ccccc1 (stereo unspecified) | -4 | 13 | 23 | 7 | nt | 5
COC(=O)c1ccc(-c2sc3nc(N4CCOCC4)c4c(c3c2N)CC(C)(C)OC4)o1 | -3 | 3 | nt | -38 | 34* | 4
CCOC(=O)C1=C(N)n2c(s/c(=C/c3ccco3)c2=O)=C(C(=O)OC)C1c1ccco1 (stereo unspecified) | -10 | 9 | -10 | 14* | 92 | 2
c1cn(CCCNc2ncnc3nc[nH]c23)cn1 | 0 | 18 | nt | -8 | nt | 40*
CCN1CCN(C(=O)c2sc3nc(C)nc(N4CCC(C)CC4)c3c2C)CC1 | -1 | 5 | nt | 0 | 83 | 7
Cn1ncc2c1ncn1c(-c3ccccc3Cl)nnc21 | 3 | 4 | nt | 0 | 87 | -4
O=C(CSc1n[nH]c(=O)n1C1CC1)Nc1cc(Cl)ccc1Oc1ccccc1 | 1 | 12 | 84* | -1 | nt | -9
COc1ccc(NC(=O)Cc2nc3ccccc3[nH]2)cc1 | -2 | 8 | -1 | -14 | 106 | 4
COC(=O)C1=C(C)N(c2ccc(C(=O)OC)cc2)C(=O)C1 | -9 | 2 | nt | -3 | 84 | -3
Cc1sc2ncnc(Oc3ccc(-n4ccnc4)cc3)c2c1C | -2 | 2 | nt | 4 | nt | 0
CCOC(=O)N1CCN(CC(=O)Nc2ccc(OC)cc2)CC1 | -1 | 7 | -12 | -2 | nt | nt
CCOc1ccccc1-n1c(SCC(=O)Nc2ccc(CC)cc2)nc2n[nH]c(C)c2c1=N | 2 | 6 | nt | -3 | 30* | 4
O=C(CSc1ncc(-c2ccc(F)cc2)[nH]1)Nc1cccc(O)c1 | -1 | 9 | 11 | -4 | 93 | 25*
Nn1c(=O)c2ccccc2n2c(SCc3ccccc3)nnc12 | -4 | 4 | 80* | 0 | 91 | 1
COc1ccc(-c2cc(C(F)(F)F)nc(SCC(=O)Nc3cc(C)on3)n2)cc1 | 0 | 3 | -47 | -17 | 73 | 8
OCCN1CCN(CCCN2c3ccccc3Sc3ccc(C(F)(F)F)cc32)CC1 | 0 | 4 | nt | 4 | 16* | 5
COc1cc(/C=N\n2nnnc2N)ccc1OCc1ccc(F)cc1 | -3 | 4 | -16 | -11 | nt | 18*
SMILES | Hsp90 inh | PKA kinase inh | Htt clearance | MMP13 inh | SK-BR-3 tox 24h | ROCK2 blocker
CCN1C(=S)SC(=O)C1=C1C=C(C)OC(C)=C1 | nt | 5 | nt | 6 | 101 | nt
CCCn1c2c(c(O)c(C(=O)NCCCN(CC)CC)c1=O)CCCC2 | nt | nt | 74* | nt | nt | nt
CCOc1ccc(C(C)NC(=O)Nc2ccccc2C(=O)OC)cc1 (stereo unspecified) | nt | nt | -15 | nt | nt | nt
N#C/C(=C\c1c[nH]c2ccccc12)C(=O)c1ccc(O)c(O)c1 | 72* | nt | nt | nt | nt | nt
c1nc(N2CCOCC2)c2[nH]cnc2n1 | 12 | 15 | 15 | -1 | 112 | 26*
COc1ccc(C2=NO[C@@H]3C(=O)N(c4c(C)cccc4C)C(=O)[C@H]23)cc1OC | 74* | -1 | -3 | 6 | 93 | -4
O=C(CN(Cc1ccccc1)S(=O)(=O)c1ccc(F)cc1)NCCC1=CCCCC1 | nt | nt | 76* | nt | nt | nt
O=C(Oc1cccc2c(=O)[nH]ccc12)c1ccccc1 | -4 | 2 | nt | -13 | 97 | 18*
CNC(=O)OCc1cnc2ccc(OC)cc2c1COC(=O)NC | -2 | nt | nt | nt | nt | nt
CC1CCN(c2ncnc3nc[nH]c23)CC1 | nt | nt | 23 | nt | nt | nt
CN1CCCc2cc(C=O)ccc21 | nt | nt | -37 | nt | nt | nt
Cc1occc1C(=O)NC(C)CCc1ccccc1 (stereo unspecified) | -4 | 2 | 3 | -4 | 98 | 4
CN(C)CCCOC(=O)Cc1ccc(Cl)cc1 | -1 | -6 | -8 | 2 | 85 | -10
COc1cc(N)c2nccc(Cl)c2c1 | 13 | nt | nt | nt | nt | nt
N#C/C(=C\c1ccc(O)c(O)c1)S(=O)(=O)c1ccccc1 | 42 | 9 | 6 | 13 | 72 | 9
CS(=O)(=O)N1CCc2cc(-c3csc(NC(=O)Cc4ccccc4)n3)ccc21 | nt | nt | 14 | nt | nt | nt
O=C1CCC(=O)N1c1ccc(CSc2nc3ccccc3[nH]2)cc1 | 0 | 5 | 8 | -14 | 100 | 1
CCCCNC(=O)CSc1nnc(Cc2ccccc2)n1CC | nt | nt | -73 | nt | nt | nt
Cc1cc(NC(=O)c2ccoc2C)no1 | nt | nt | 62 | nt | nt | nt
O=C(/C=C/c1ccc(O)c(O)c1)OCCc1ccccc1 | 90* | nt | nt | nt | nt | nt
c1cc2c(cc1Nc1nc(-c3ccc4c(c3)OCO4)cs1)OCCO2 | 10 | 12 | 56 | 0 | nt | 24*
CCOC(=O)/C(C#N)=C1/C=Nc2ccccc2N1 | -1 | -5 | nt | 14* | 125 | -8
CCOc1ccc(C2Oc3nc(SC)nnc3-c3ccccc3N2C(C)=O)cc1OC (stereo unspecified) | 3 | -7 | nt | 5 | nt | 2
O=C(O)CCC(=O)N1CCCC1C(=O)O (stereo unspecified) | 2 | nt | nt | nt | nt | nt
CCCCS(=O)(=O)/C=C\C=C/S(=O)(=O)CCCC | nt | 2 | 54 | 1 | 38* | nt
COC1=CC(=O)OC12CCCCC2 | 0 | -3 | 70* | 0 | 86 | 5
CCOC(=O)C(C(=O)OCC)c1cc(Br)c2noc3c2c1C(=O)c1ccccc1-3 | nt | 4 | -57 | 7 | 26* | nt

Source: PubChem
